# Source: PubChem BioAssay (National Center for Advancing Translational Sciences (NCATS))
# This is a sample that favours compounds with a hit; in the whole collection about 3.3% have one here.
# Sm TGR block = qHTS Assay for the Inhibitors of Schistosoma Mansoni Peroxiredoxins. purified TGR, DTNB reduction, TNB absorbance 405 nm. hit rate 3% among 360,000. AID 485364, 2010. Potency, µM (highest dose often 114 µM), usual class: inhibitors. Schistosoma mansoni thioredoxin glutathione reductase (TGR), Q962Y6; also: nearly all actives have a fitted effect of over 60% in size
#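 Kinetic colorimetric format: TGR-catalysed, NADPH-driven DTNB reduction monitored via TNB absorbance. Enzyme dispensed at 20 nM; compound exposure 15 min at room temperature before reaction start.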
# AmpC inh detg = qHTS Inhibitors of AmpC Beta-Lactamase (assay with detergent); P00811; AmpC hydrolysis of nitrocefin, absorbance 480 nm, 0.01% Triton; Potency, µM (series often up to 114 µM), hits mostly inhibitors; hit rate 0.041% among 370,000; AID 485294, 2010; also: nearly all actives have a fitted effect of over 25% in size
# Target sequence (P00811 whole entry, looked up): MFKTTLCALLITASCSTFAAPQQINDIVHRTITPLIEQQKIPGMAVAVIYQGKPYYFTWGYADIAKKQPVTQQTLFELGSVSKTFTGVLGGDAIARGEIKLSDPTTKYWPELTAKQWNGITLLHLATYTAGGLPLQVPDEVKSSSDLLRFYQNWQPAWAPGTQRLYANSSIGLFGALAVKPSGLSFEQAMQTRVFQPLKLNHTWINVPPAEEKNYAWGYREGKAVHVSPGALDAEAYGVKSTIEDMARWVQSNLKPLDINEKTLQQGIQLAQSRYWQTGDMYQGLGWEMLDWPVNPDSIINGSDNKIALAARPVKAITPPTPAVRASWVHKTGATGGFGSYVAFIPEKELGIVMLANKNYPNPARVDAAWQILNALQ
#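 20 mM phosphate pH 7.0 + 0.01% (detergent screen) or 0.0001% Triton X-100; 5.3 nM AmpC reagent; cpd preinc 15 min RT; nitrocefin (800 uM stock) to start; A480 q20 s × 4 min; Activity was normalised to no-enzyme and no-compound control wells.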
# AmpC no deterg = qHTS Inhibitors of AmpC Beta-Lactamase (assay without detergent); P00811; AmpC nitrocefin hydrolysis, absorbance 480 nm, 0.0001% Triton; Potency, µM (doses to about 57.1 µM), actives largely listed as inhibitors; hit rate 0.52% among 330,000; also: nearly all actives have a fitted effect of over 20% in size
#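 20 mM phosphate pH 7.0 + 0.01% (detergent screen) or 0.0001% Triton X-100; 5.3 nM AmpC reagent; cpd preinc 15 min RT; nitrocefin (800 uM stock) to start; A480 q20 s × 4 min; Activity was normalised to no-enzyme and no-compound control wells.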
# A number is an active result; i = inactive; ? = inconclusive; nt = no result shown. Calls follow the shape of the dose curve; as a rule, active = well fitted curve in the direction sought with a large enough effect; inconclusive = small, poorly fitted or top-dose-only effect, or another doubt; inactive = no such curve, though single readings can be large; an effect the other way counts as inactive or inconclusive.
SMILES,Sm TGR block,AmpC inh detg,AmpC no deterg
CN(C)S(=O)(=O)c1cccc(NC(=O)COC(=O)/C=C/c2ccc(Br)o2)c1,7.1µM,i,i
Cc1cc(NC(=O)Cc2ccccc2)cc(-c2nc3ccccc3o2)c1O,i,i,nt
Cc1ccc(C(CC(=O)c2ccc(Cl)cc2)C(=O)O)cc1 (configuration not stated),i,i,i
COC(=O)CCCC1=CC2=CC(=O)C(C)(OC(=O)c3cccs3)C(=O)C2=CN1CCc1c[nH]c2ccccc12 (configuration not stated),?,i,i
Cc1ccc2cc(CN(C(=O)c3ccco3)c3ccccc3C)c(=O)[nH]c2c1,i,?,i
CCn1c2ccccc2c2cc(CN3CCN(Cc4cc(OC)ccc4O)CC3)ccc21,i,i,i
CCN(CC(=O)NCc1ccc(Cl)cc1)C(=O)/C=C/c1ccco1,25µM,i,i
Cc1cccc(NC(=O)C2CC(=O)n3cnnc3S2)c1 (configuration not stated),0.4µM,i,i
CCOC(=O)/C(C#N)=C/c1ccc(OC)c(OC)c1,i,?,i
COc1ccc(C(=O)NC(=S)NCCc2ccccc2)cc1,nt,i,i
COc1cc(OC)c(N(C)C(=O)c2nn(C)c3c2CSc2ccccc2-3)cc1Cl,i,i,nt
Cc1ccc(N=Cc2cc3c(cc2O)OC(N)=C(C#N)C3c2ccccc2)cc1 (configuration not stated),i,i,20µM
O=C(O)C1CC(=O)N(Cc2cccs2)C1 (configuration not stated),i,i,i
Cc1ccc(CNc2nc(-c3ccco3)nn2C(=O)c2ccccc2[N+](=O)[O-])cc1,i,i,nt
CCOC(=O)c1[nH]c(C)c(CCC(=O)Nc2ccccc2C(=O)OC)c1C,i,i,nt
Cc1cc(C(=O)COC(=O)C(C)NC(N)=O)c(C)n1Cc1ccco1 (configuration not stated),i,i,i
COc1ccc(-c2cn3cccnc3n2)cc1NC(=O)c1ccccc1C(F)(F)F,i,i,nt
CCc1ccccc1NC(=O)CSc1nc(-c2cccc(Cl)c2)nc2c1Cc1c(CO)cnc(C)c1O2,i,i,nt
CC(C)c1nc2sc3c(SCC(=O)NCc4ccco4)ncnc3c2c2c1CCC2,25µM,i,i
COc1cc(C2SCC(=O)N2CCCN(C)C)cc(OC)c1OC (configuration not stated),i,i,i
COc1cc(C(=O)Nc2cc(C)c(O)c(-c3nc4ccccc4s3)c2)cc(OC)c1OC,i,i,nt
CC(C)(C)OC(=O)NCC12C=CC(O1)C1C(=O)N(Cc3ccccc3)C(=O)C12 (configuration not stated),8.9µM,i,i
O=S(=O)(NC(=S)NC1CCCCC1)c1ccc(Cl)cc1,13µM,i,i
O=C1C(=O)N(CCN2CCOCC2)C(c2ccccn2)/C1=C(/O)c1ccc(F)cc1 (configuration not stated),28µM,?,i
O=C1/C(=C\c2ccco2)SC(=S)N1C1CCCCC1,40µM,?,i
SMILES,Sm TGR block,AmpC inh detg,AmpC no deterg
O=C(C[n+]1cc(Br)cc2ccccc21)c1ccc(Br)cc1,i,i,i
COc1cccc2cc(C(=O)C3=C(O)C(=O)N(CCN4CCOCC4)C3c3ccc(C(C)(C)C)cc3)oc12 (configuration not stated),?,i,i
COc1ccc(CNC(=O)c2cn(-c3cccc(OC)c3)c(=O)c3ccccc23)cc1,i,i,nt
COc1ccc(CNC(=O)CS(=O)Cc2nc(-c3ccc(OC)c(OC)c3)oc2C)cc1 (configuration not stated),25µM,i,i
COc1ccc(CNC(=O)CS(=O)Cc2nc(-c3ccc(C)cc3)oc2C)cc1 (configuration not stated),50µM,?,i
CCc1ccc2occ(CC(=O)Nc3ccc(OC)c(Cl)c3)c2c1,i,i,nt
Cc1ccc(S(=O)(=O)NNC(=O)c2cccnc2)cc1,i,i,i
CCC(C)(C)n1nnnc1C(c1cc2cccc(C)c2[nH]c1=O)N1CCCC1 (configuration not stated),10µM,i,i
COc1cc(Cl)c(C)cc1NC(=O)CCc1c(C)nc2cc(-c3cccc(F)c3)nn2c1C,i,i,nt
S=C(NCc1ccco1)N/N=C/c1ccccc1Cl,i,?,i
O=C(C[n+]1cn(C(F)F)c2ccccc21)c1ccc(Br)cc1,4µM,i,i
COc1ccc2cc(C(=O)NCCc3ccccc3)[nH]c2c1,i,i,i
Cc1ccccc1CN1C(=O)CS/C1=N/N=C/c1ccco1,11µM,i,i
O=C(CCS(=O)(=O)c1cccc2nonc12)NCc1ccc(Cl)cc1,35µM,i,i
Cc1ccc(CN(Cc2ccco2)C(=O)c2ccc(OCC(C)C)cc2)cc1,i,i,nt
Cc1nnc(NC(=O)c2cccc(F)c2)s1,i,i,i
O=C(N/N=C/c1ccc([N+](=O)[O-])cc1)c1ccc(NS(=O)(=O)c2cccs2)cc1,i,?,i
O=C(N/N=C/c1ccc(O)cc1O)c1ccc(CN2C(=O)c3cccc4cccc2c34)cc1,nt,i,7.1µM
COc1ccc(C)cc1NCc1cccc(OC)c1OC,i,i,i
Cc1cc2cc(NC(=O)c3ccco3)ccc2[nH]1,i,i,i
N#Cc1c(NC(=O)CS(=O)(=O)c2ccc(Cl)cc2)sc2c1CCCCC2,i,i,nt
COc1cc2c(cc1OC)C(COc1ccccc1OC)N(C(=O)COc1ccc(Cl)cc1)CC2 (configuration not stated),i,i,nt
O=c1oc(Cl)c(Cl)c2ccccc12,3.2µM,i,i
O=C(CCS(=O)(=O)c1cccc2nonc12)N1CCCc2ccccc21,35µM,i,i
Nc1ccc([As](=O)(O)O)cc1,35µM,i,i
SMILES,Sm TGR block,AmpC inh detg,AmpC no deterg
O=C(CSc1ncccc1-c1nc2ccccc2[nH]1)NCc1ccco1,13µM,i,i
COc1ccc(CCN(C)Cc2ccc(OC)c(OCc3ccccc3)c2)cc1OC,i,i,i
CC(=O)c1ccc(N2CCN(c3ncnc4c3nc3n4CCCC3)CC2)cc1,i,i,nt
O=C(Oc1ccc2c(=O)c(Oc3ccc4ccccc4c3)coc2c1)c1cccnc1,i,i,i
Cc1ccccc1NC(=O)Cc1nc(COC(=O)c2cccc(O)c2)cs1,i,i,i
CCN1C(=O)/C(=C\c2ccc([N+](=O)[O-])s2)C(=O)NC1=S,2.8µM,?,i
Cc1ccc(C2(C(F)(F)F)NC(=O)N3CCCN=C3S2)cc1 (configuration not stated),i,i,i
COC(=O)c1ccc(S(=O)(=O)NCc2ccc(OC)cc2)n1C,i,i,i
CCOc1ccc(C(=O)Nc2cc(-c3ccccc3)no2)cc1,i,i,nt
CCN=C1SC(C(=O)Nc2cccc(C)c2)CC(=O)N1CC (configuration not stated),i,?,i
